# Test results from PubChem BioAssay (NCATS).
# Values without a mark were called inactive. Calls come from the whole dose curve.
# Assay: qHTS drug screen for cell cycle checkpoint inhibitors in PARPi-resistant BRCA-mutant ovarian cancer cell lines. (AID 1963452)
# Settings: PEO1/OlaR viability, CellTiter-Glo luminescence, 96 h; stronger effect = lower value
# Procedure, shortened: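 PEO1, PEO4 and PEO1/OlaR ovarian cancer cells, 600 per well, exposed 96 h at 37C to a dilution series. Viability read by CellTiter-Glo luminescence, normalized to DMSO and empty wells; activity summarized as Z-AUC.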
row,Compound,Z-AUC
1,Cc1cn(-c2cc(NC(=O)c3ccc(C)c(Nc4nccc(-c5cccnc5)n4)c3)cc(C(F)(F)F)c2)cn1,0.642
2,CCCCCCCCCC(=O)N[C@@H](Cc1c[nH]c2ccccc12)C(=O)N[C@H](CC(N)=O)C(=O)N[C@@H](CC(=O)O)C(=O)N[C@@H]1C(=O)NCC(=O)N[C@@H](CCCN)C(=O)N[C@@H](CC(=O)O)C(=O)N[C@H](C)C(=O)N[C@@H](CC(=O)O)C(=O)NCC(=O)N[C@H](CO)C(=O)N[C@@H]([C@@H](C)CC(=O)O)C(=O)N[C@@H](CC(=O)c2ccccc2N)C(=O)O[C@@H]1C,-0.7
3,COc1ccc(OC)c(-c2nnc3ccc(-c4ccc(OC)c(O[C@@H]5CCOC5)c4)nn23)c1,-1.33
4,CNC(=O)c1ccc(-c2cnc3ncc(Cc4ccc5ncccc5c4)n3n2)cc1F,-0.273
5,Cc1nc2ccc(CN(C)c3ccc(C(=O)N[C@@H](CCC(=O)O)C(=O)O)s3)cc2c(=O)[nH]1,-1.54
6,C[C@@H]1CN(CC(=O)Nc2ccc3c(c2)Cc2cccc(-c4cc(=O)cc(N5CCOCC5)o4)c2S3)C[C@H](C)O1,0.729
7,COc1cc(C)c(Sc2cnc(NC(=O)c3ccc(CNC(C)C(C)C)cc3)s2)cc1C(=O)N1CCN(C(C)=O)CC1 (centres undefined),-0.385
8,COC(=O)C1=C(C)NC(C)=C(C(=O)OCCN2CCN(C(c3ccccc3)c3ccccc3)CC2)C1c1cccc([N+](=O)[O-])c1 (centres undefined),-0.27
9,COc1cc2c(cc1-c1c(C)noc1C)ncc1[nH]c(=O)n([C@H](C)c3ccccn3)c12,-1.31
